A selection: hits, their analogues and other compounds. The true share with any hit is near 6.2%.
Gal4-VP16 FLuc = inhibits Gal4-VP16 luciferase reporter, ROR gamma counter-screen. Drosophila S2 Gal4-VP16 UAS-luciferase, luminescence, 20 h. Potency, µM (highest dose often 53.6 µM), without a hit: at the highest dose activity, negative = inhibition, usual class: inhibitors. 310,000 compounds, 3.5% hits. AID 2546;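 note: Gal4-VP16 expression switched on by copper sulfate through the metallothionein promoter; nearly all actives have a fitted effect of over 50% in size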
RORg inh = blocks mouse ROR gamma transcriptional activity | P51450 | Drosophila S2 Gal4-RORgamma UAS-luciferase reporter, 20 h | Potency, µM (top dose mostly 53.6 µM), inactives show at the top dose activity change, negative = inhibition, usual class: inhibitors | 310,000 compounds, 5.4% hits | AID 2551; note: nearly all actives have a fitted effect of over 60% in size
Target sequence (P51450 whole entry, looked up, the tested form may be a part): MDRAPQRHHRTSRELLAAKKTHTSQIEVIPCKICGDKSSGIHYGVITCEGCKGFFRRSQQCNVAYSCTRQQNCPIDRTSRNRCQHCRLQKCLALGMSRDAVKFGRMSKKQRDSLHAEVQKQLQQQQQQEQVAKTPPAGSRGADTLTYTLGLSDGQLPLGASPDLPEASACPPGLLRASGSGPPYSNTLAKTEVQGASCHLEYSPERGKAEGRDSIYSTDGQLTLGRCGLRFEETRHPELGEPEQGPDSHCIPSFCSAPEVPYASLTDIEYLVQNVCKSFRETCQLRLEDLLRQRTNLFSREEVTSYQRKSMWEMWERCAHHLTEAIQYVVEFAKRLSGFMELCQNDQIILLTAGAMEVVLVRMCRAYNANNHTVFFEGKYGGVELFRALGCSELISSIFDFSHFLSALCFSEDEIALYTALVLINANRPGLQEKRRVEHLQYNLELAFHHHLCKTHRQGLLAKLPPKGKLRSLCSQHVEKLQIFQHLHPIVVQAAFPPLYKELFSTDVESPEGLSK
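In this cell-based reporter format, copper sulfate (700 uM final) drives Gal4–ROR gamma fusion expression from a metallothionein promoter in Drosophila Schneider cells; compounds preincubated 1 hr, reporter read after 20 hr at ambient temperature.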
Luc counter = counter-screen: inhibitors of Kinase-Glo firefly luciferase; Q27757; 200,000 compounds, 0.28% hits; Kinase-Glo luciferase, ATP luminescence, 8 min; Potency, µM (doses to about 38.3 µM), for the others: top-dose activity change, negative = inhibition, usual class: inhibitors; note: nearly all actives have a fitted effect of over 60% in size
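Compounds were added to a substrate mix at pH 7.2 (50 mM imidazole, 10 uM ATP, within the enzyme's linear range), followed by Kinase-Glo detection reagent; luminescence was measured after 8 minutes at ambient temperature.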
An asterisk follows results filed as active; ? = inconclusive; · = no result shown; [ ] = dose if it differs, or a comment. Calls come from the whole dose curve; as a rule, active = well fitted curve in the direction sought with a large enough effect; inconclusive = small, poorly fitted or top-dose-only effect, or another doubt; inactive = no such curve, though single readings can be large; an effect the other way counts as inactive or inconclusive. % is set by controls: 0 for no effect and ±100 for the full control effect; potency is the fitted concentration of half-maximal effect.

SMILES	Gal4-VP16 FLuc	RORg inh	Luc counter
O=C(COc1ccccc1-c1ccccc1)NCCN1C(=O)S/C(=C\c2cccnc2)C1=O	20µM*	-42%	-1%
Nc1ncnc2c1ncn2[C@@H]1O[C@H](C(=O)N2CCN(CC(=O)Nc3cccc4c3CNC4=O)CC2)[C@@H](O)[C@H]1O	-1%	-13%	·
COCCNC(=S)Nc1ccccc1[N+](=O)[O-]	6%	2%	2%
Nc1ccccc1C(=O)CC(N)C(=O)O (stereo not given)	28µM*	13µM*	0%
S=C(Nc1ccc(Cl)cc1)NC1CC2CCCC(C1)N2C1CCCC1 (stereo not given)	-1%	-1%	-5%
CC(C)(C)C(=O)Nc1nnc(-c2ccncc2)o1	18µM*	11µM*	0%
CC(=O)C1=C(c2ccccc2)NC(=S)NC1c1cc(Cl)c(OC(C)C)c(Cl)c1 (stereo not given)	5µM*	7.1µM*	0%
COc1ccc(/C=N/NC(=O)C(=O)Nc2ccccn2)cc1OC	-2%	-2%	0%
Cc1ccc(S(=O)(=O)CNC(=S)c2cccc(C)c2)cc1	?	13µM*	-3%
Nc1c(-c2ccccc2)cnn1C1CCS(=O)(=O)C1 (stereo not given)	13%	-18%	3%
Cc1ccccc1NC(=S)N(Cc1ccccc1)Cc1cccnc1	22%	?	0%
CNc1nc(NCc2ccccc2)c2ccccc2n1	-17%	40%	·
Cc1nc2ccccc2nc1NS(=O)(=O)c1ccc(N)cc1	-6%	-9%	·
O=C(N/N=C/c1ccc(Cl)cc1Cl)c1ccc2nc[nH]c2c1	11%	0%	·
C=CCNC(=O)c1onc(CSc2ccncc2)c1C(=O)NCC=C	-11%	-1%	·
CCOC(=O)C(=CN=C(N)Nc1nc2ccccc2o1)C(=O)OCC	?	7.1µM*	2%
Clc1ccc(-c2noc(CN(Cc3ccccn3)CC3CCCO3)n2)cc1 (stereo not given)	-26%	4µM*	1%
O=C(CCN1CCN(C(=O)c2ccccc2)CC1)c1ccc(Br)cc1	?	-122%	·
c1ccc2nc(-c3nc4ccccc4[nH]3)ccc2c1	·	-29%[0.365 µM]	8.9µM*
CC(C)NC[C@@H](O)c1ccc(O)c2ncccc12	·	·	-5%[7.66 µM]
COC(=O)C(Cc1ccc(O)cc1)NC(=O)CCc1ccco1 (stereo not given)	-1%	-9%	·
Cc1ccc2cc3c(NC(=O)c4ccco4)nn(CC(C)C)c3nc2c1	-28%	-31%	-2%
CC1(C)C2C(Cl)(Cl)C2(C)c2ccccc2N1C=O (stereo not given)	2%	-6%	·
O=C(Nc1nnc(-c2ccccn2)o1)c1ccc(Br)cc1	0.63µM*	0.63µM*	-2%
CCNC(=S)NNC(=O)CCc1nc2cc(Cl)ccc2n(Cc2ccccc2)c1=O	-10%	6.3µM*	·
SMILES	Gal4-VP16 FLuc	RORg inh	Luc counter
CC12CS(=O)(=O)CC1SC(=S)N2Cc1ccccc1 (stereo not given)	-13%	26%	2%
CN(C)c1nc(N)nc(CSc2nc3cc(Cl)ccc3o2)n1	24%	4%	-1%
CC(=O)[C@H]1[C@H](C#N)CC2C3CC=C4C[C@@H](O)CCC4(C)C3CCC21C (stereo not given in full)	19%	19%	-2%[39.9 µM]
CC1(C)CC(=O)c2c(oc3cc(O)c(O)cc23)C1	-5%	-26%	-5%
C=C1C[C@H](OC(=O)C(C)(O)CCl)C2C(=C)C(=O)O[C@@H]2C2C1C[C@H](O)[C@]2(O)CCl (stereo not given in full)	?	?	-2%
COc1ccc(OC(=O)CCc2c[nH]c3ccccc23)cc1	-3%	12%	-2%
CCCNC(=O)c1nnsc1S(=O)c1ccc(Cl)cc1 (stereo not given)	4µM*	1.1µM*	-3%
Cc1cc(N/N=C/c2ccc(O)cc2O)nc(-n2nc(C)cc2C)n1	0.71µM*	1µM*	1%
CS(=O)(=O)Cc1ccc(C(=O)Nc2cccc(-c3nc4ccccc4[nH]3)c2)cc1	-16%	27%	·
N/C(=N\NC(=O)c1ccc(F)cc1)c1cc2ccccc2oc1=O	?	3.5µM*	0%
Cc1cc(C)nc(N2C(=O)CC(C(=O)O)NC2=NCCc2c[nH]c3ccccc23)n1 (stereo not given)	-10%	-1%	0%
C/C(=N\NC(=O)c1n[nH]c2c1CCC2)c1ccco1	13µM*	8.9µM*	·
CCCC[C@@H]1C[C@H]1C(NC(=O)c1ccc(C(F)(F)F)cc1)c1ccc(C(=O)OC)cc1 (stereo not given in full)	-5%	1%	-4%
CCOc1ccc(N(CC(=O)N/N=C/c2cccnc2)S(C)(=O)=O)cc1	0%	15%	0%
O=c1c(-c2cccc(F)c2)nc2cncnc2n1Cc1ccccc1	8%	12%	0%
CCn1cc(/C=C/C(=O)c2ccc(O)cc2)c(C)n1	4µM*	2.2µM*	-4%
CCc1c(C)nc(Nc2nc(C)c3cc(OC)ccc3n2)[nH]c1=O	-10%	-23%	·
C/C(=N\Nc1ccc([N+](=O)[O-])cc1)c1ccc2c(c1)OCO2	-7%	0%	1%
CCCCN(CCCC)CP(=O)(c1ccccc1)c1ccccc1	-7%	1%	0%
O=C(CNC(=O)c1ccco1)OCC(=O)c1ccc(Cl)cc1Cl	4%	19%	0%
Cc1ccc([N+](=O)[O-])c(-c2n[nH]c(=S)n2-c2cccc(Cl)c2)c1	-12%	?	·
Cn1nnc(NC(=O)c2ccc3ccccc3c2)n1	3%	11%	-1%
CCOC(=O)C1=C(C)N(C)C(=S)NC1c1ccccc1Cl (stereo not given)	?	8.9µM*	-7%
O=C(N/N=C/c1ccc2ncccc2c1)c1cc(-c2cccs2)nc2ccccc12	-1%	11%	·
CCc1nnc(NC(=O)c2ccc(S(=O)(=O)N3CCCCCC3)cc2)s1	-5%	-15%	1%
SMILES	Gal4-VP16 FLuc	RORg inh	Luc counter
C/C(=N/Nc1nc(C)c(C)s1)c1cccc([N+](=O)[O-])c1	?	11µM*	·
CC1(OC(=O)C2CCCC2)C(=O)C=C2C=C(c3ccsc3)N(c3ccc(CO)cc3)C=C2C1=O (stereo not given)	·	·	-5%[7.66 µM]
COc1cccc(NC(=S)NCCc2ccccn2)c1	18µM*	?	0%
COC(=O)c1cc(OC)c(OC)cc1NC(=S)Nc1cccc(Cl)c1	6.3µM*	4µM*	0%
COc1ccccc1C(=O)Nc1nnc(-c2ccc(F)cc2)s1	23%	41%	·
Cc1ccc(S(=O)(=O)N2CCCN(S(=O)(=O)c3ccc4ccccc4c3)CC2)cc1	12%	12%	0%
Cc1cc(C(F)(F)F)n2nc(C)c(-c3ccc(Cl)cc3)c2n1	-10%	-24%	2%
CN(Cc1ccccc1)CC(O)COc1ccc(CNCc2ccc(Cl)s2)cc1 (stereo not given)	-10%	4%	-1%
Cc1ccc(Nc2cc(-c3ccccc3)nc3ncnn23)cc1	?	11µM*	·
COCCNC(=S)Nc1ccc(Cl)c(Cl)c1	?	10µM*	1%
C#CC(C)OC(=O)Nc1cccc(Cl)c1 (stereo not given)	3%	?	·
Fc1ccc(-c2nnc(NC3=NCCCCC3)o2)cc1	?	2.8µM*	11µM*
c1ccc2sc(SN3CCOCC3)nc2c1	7.1µM*	10µM*	-2%
CC1C/C(=N\NC(=S)NCc2ccccc2)CC(C)(C)C1 (stereo not given)	2.8µM*	1.3µM*	-1%
CCOC(=O)CC(=O)COc1nc2cc3c(nc2o1)CCCC3	0%	2%	·
O=C(O)CNC(=S)N(Cc1cccs1)C1CCCCC1	-9%	-1%	0%
C1=Nc2ccccc2CN1c1ccccc1	-10%	5%	-16%

Screens: PubChem BioAssay, National Center for Advancing Translational Sciences (NCATS)
